A selection: hits, their analogues and other compounds. The true share with any hit is near 2.2%.
sPLA2-III inh – human group III sPLA2 inhibitors, primary screen, biochemical, QFRET, BODIPY PC-A2 liposome substrate | inhibition, % at 12.2 µM | QFRET BODIPY PC-A2 liposome hydrolysis, fluorescence | 370,000 tested, 0.56% active;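 active means inhibition above mean plus 3 SD of compounds lying within the high and low control bounds, cut at about 19% in these data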;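 further: 0% = median of test compound wells and 100% = no enzyme DMSO wells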
Target sequence (Q9NZ20 whole entry, looked up): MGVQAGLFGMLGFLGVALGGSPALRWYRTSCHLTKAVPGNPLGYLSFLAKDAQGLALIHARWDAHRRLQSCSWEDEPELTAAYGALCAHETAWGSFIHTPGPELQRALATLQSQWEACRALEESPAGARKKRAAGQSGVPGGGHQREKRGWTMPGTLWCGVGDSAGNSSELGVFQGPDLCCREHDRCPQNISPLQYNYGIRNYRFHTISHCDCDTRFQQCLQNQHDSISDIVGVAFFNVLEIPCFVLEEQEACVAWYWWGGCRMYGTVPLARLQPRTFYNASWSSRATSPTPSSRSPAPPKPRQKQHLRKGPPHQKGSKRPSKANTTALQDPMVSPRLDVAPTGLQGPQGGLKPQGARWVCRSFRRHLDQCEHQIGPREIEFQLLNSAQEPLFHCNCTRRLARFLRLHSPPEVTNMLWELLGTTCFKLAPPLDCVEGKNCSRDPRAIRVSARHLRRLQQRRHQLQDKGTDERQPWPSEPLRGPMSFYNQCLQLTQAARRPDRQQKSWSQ
Efflux pump mplx – inhibitors of Candida efflux pumps in yeast, primary screen, S. cerevisiae, Nile Red, multiplex; S. cerevisiae Candida pump triplex; inhibition, % at 10 µM; 330,000 tested, 0.44% active;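 active means plate passing quality check with inhibition over a set limit, or well fluorescence over plate mean plus 4 SD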;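 further: Nile Red retained in pooled yeast measured as flow cytometry median fluorescence; 0% = buffer negative control and 100% = Enniatin B positive control; higher means more Nile Red kept so more efflux inhibition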
SKN-1 block – suppressors of acrylamide-induced Pgst-4::GFP reporter in worms, primary screen, SKN-1 inhibitor project, whole organism, uHTS, GFP/RFP fluorescence ratio, strain VP596 | C. elegans VP596 Pgst-4::GFP/RFP ratio, 24 h | inhibition, % at 21.8 µM | 360,000 tested, 0.49% active | AID 624304, 2012;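 active means interference check ratio from 0.5 to 1.5 plus GFP to RFP signal ratio inhibition reaching or exceeding a fixed threshold, cut at about 30% in these data, passing the limit was not always enough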
SUMO Mot1 rescue – yeast Mot1-301 growth rescue at high temperature, primary screen, SUMOylation pathway inhibitor project, S. cerevisiae, ATP luminescence, 38.5C; S. cerevisiae Mot1-301 growth rescue; percent above DMSO median, 100 means doubled; growth rescue, % at 18.8 µM; 320,000 tested, 1% active; AID 2716, 2010;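 active means every valid replicate shows activation above 250% relative to neutral control wells; inactive means the rest, any valid replicate at or below 250%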;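 further: OY570 slx delta 5 strain wells were the positive control but not used for scaling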
hGIII sPLA2 conf – human group III sPLA2 inhibitors, confirmation, biochemical, QFRET, triplicate | AID 743280, 2014 | inhibition, % at 12.2 µM | 2,000 tested, 34% active | shares compounds with sPLA2-III inh | recombinant hGIII-sPLA2, BODIPY PC-A2 QFRET fluorescence;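 active means mean inhibition across triplicates above the hit cutoff set in the earlier primary screen, cut at about 19% in these data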;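 further: 0% = enzyme with DMSO and 100% = DMSO wells lacking enzyme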
BODIPY interf – 535nm fluorescence optical interference, confirmation, artefact control for HGIII-sPLA2 inhibitor project, biochemical, QFRET | inhibition, % at 12.2 µM | BODIPY FL product fluorescence interference | shares compounds with sPLA2-III inh | 2,000 tested, 8.5% active;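 active means average inhibition above the solvent-only control mean plus 3 SD, cut at about 6% in these data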;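 further: 0% = DMSO with substrate plus product and 100% = DMSO with substrate alone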
BODIPY interf DR – 535nm fluorescence optical interference, dose response, artefact control for HGIII-sPLA2 inhibitor project, biochemical, QFRET | shares compounds with sPLA2-III inh | BODIPY FL product fluorescence interference, cell-free | IC50, µM | 240 tested, under 10 active | AID 743455, 2014;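 active means IC50 at or below 10 µM; inactive means IC50 above 10 µM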
The depositor's hits bear a star; x = no result shown.

SMILES	sPLA2-III inh	Efflux pump mplx	SKN-1 block	SUMO Mot1 rescue	hGIII sPLA2 conf	BODIPY interf	others
COc1ccc2c(c1)CCC/C2=N\NC(=O)c1ccoc1C	21*	0	2	8	12	-5
C[C@H](c1ccccc1)N1C[C@@H](COCc2ccccc2)Oc2cccc(Oc3ccc(C(C)(C)C)cc3)c2S1(=O)=O	5	x	x	x	x	x
N#C/C(=C\C=C\c1ccccc1)c1nc(-c2ccc(Cl)cc2)cs1	10	0	17	7	x	x
C/C(=N\Nc1ncc(Cl)cc1Cl)c1ccc2c(c1)OCO2	20*	0	11	-6	4	-5
CCn1c2ccccc2c2cc(NC(=O)COC(=O)c3ccc(O)cc3)ccc21	-49	0	-8	-13	x	x
CCOC(=O)C1=C(C)N(C)C(=S)NC1c1ccccc1Cl (configuration not stated)	21*	0	5	x	19	-5
CC(=O)N1CCN(c2ccc(N3CCN(C(C)=O)[C@H](C)C3)c(C)c2)[C@@H](C)C1	2	x	x	x	x	x
COc1ccc(S[C@]2(C(=O)N3CCN(c4ncccn4)CC3)CC(=O)N(S(=O)(=O)c3ccc(F)cc3)[C@@H]2c2ccc(OC)cc2)cc1	-7	x	x	x	x	x
CCCCOCCCNC(=O)C[C@H]1C[C@@]2(C(=O)OC)C(=C[C@H](C(C)(C)C)O[C@@H]2C)N(Cc2ccc3c(c2)OCO3)C1=O	9	x	x	x	x	x
Cc1cc(CNC(=O)C2CCC(=O)N(Cc3cccc(C(F)(F)F)c3)C2)no1 (configuration not stated)	-3	0	16	-19	x	x
CSc1cccc(NC(N)=S)c1	20*	0	-9	150	18	-7
N#C/C(=C\c1ccc(-c2nc3ccccc3s2)o1)C(N)=O	-3	0	1	-12	x	x
CCOc1cc(CNc2ccc3c(c2)OCCO3)cc(Br)c1OCC	23*	0	1	6	34*	-4	BODIPY interf DR=>122
COC(=O)c1nc(NNC(=O)c2ccccc2)sc1-c1ccccc1	30*	0	10	2	30*	0
O=C(NNC(=S)Nc1ccccc1Cl)c1ccccc1Br	22*	0	15	-35	26*	6
O=C(Nc1ccccc1)OCCN1CCN(Cc2ccccc2)CCC1=O	-4	0	14	2	x	x
CCCCNC(=S)NNC(=O)CCn1cc(C)cn1	12	0	-9	16	x	x
CCN(CC)CC(=O)Nc1ccc(C)cc1C(=O)c1ccccc1	-6	0	2	-3	x	x
CCC(=O)N1CCC2(CC1)Oc1ccc(F)cc1C(=O)C21CC(c2ccc(Cl)cc2)=NO1 (configuration not stated)	-9	0	3	9	x	x
O=C(c1ccc(F)cc1)N(Cc1cccs1)C1CCS(=O)(=O)C1 (configuration not stated)	0	0	14	-2	x	x
NC(c1csc(Nc2cc(Oc3ccccc3)ncn2)n1)c1ccccc1Cl (configuration not stated)	21*	x	11	x	13	-3
COc1ccc(C=NN=C2c3ccccc3-c3ccccc32)cc1OC	-6	x	12	x	x	x
COc1ccc(NC(=O)NNC(=O)CCc2ccc(O)c(O)c2)cc1OC	-1	0	14	-9	x	x
N#Cc1c(-c2cccs2)cc(C2CC2)nc1SCC(N)=O	35*	0	-16	-8	12	-2
Cc1onc(-c2ccccc2)c1C(=O)NNC(=S)NC(=O)c1ccc2c(c1)OCO2	27*	0	17	-22	43*	-11	BODIPY interf DR=>122
CCCCNC(=O)C1(C)CCN1Cc1cccc2c(OC)cc(C(=O)OCC)cc12 (configuration not stated)	5	x	-3	x	x	x
COCC(=O)N1CCN(C(=O)C(=O)c2cccc(C(F)(F)F)c2)CC1	23*	x	x	x	1	-2

Screening data from PubChem.
